Test results published in PubChem BioAssay (Tox21).
“And” between values parts separate entries of the source, which are not always exact repeats. Identical values can stand only once. Some compounds were tested as several samples or in several runs, with calls that do not always agree. The source made the active and inactive calls. Unless noted, calls come from the whole dose curve; as a rule, active = well fitted curve in the direction sought with a large enough effect in the repeat runs; inconclusive = weak or mixed curves; inactive = no such curve, though single readings can be large; an effect the other way counts as inactive or inconclusive.

What was measured:
[1] = qHTS assay to identify small molecule antagonists of the thyroid receptor (TR) signaling pathway - cell viability counter screen (AID 743064); note: nearly all actives have a fitted effect of over 50% in size; note: potency is the fitted concentration of half-maximal effect
Method in brief: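 In-well cytotoxicity read by CellTiter-Fluor (30 min, 37 C) following 23.5 h exposure of GH3 cells bearing a TRE-luciferase sensor. Compounds were added alongside 1 nM (final) T3 to drive TR transactivation.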

[2] = qHTS assay to identify small molecule antagonists of the thyroid receptor (TR) signaling pathway (AID 743065); note: nearly all actives have a fitted effect of over 55% in size; note: potency is the fitted concentration of half-maximal effect
Method in brief: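 GH3.TRE-Luc rat pituitary cells carrying two TR response elements driving luciferase were plated for 4 h, given compound plus 1 nM T3 (final), and incubated 23.5 h at 37 C. ONE-Glo luminescence measured reporter inhibition; CellTiter-Fluor fluorescence tracked cytotoxicity.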

[3] = tested on: thyroid hormone receptor (rat, GH3 cells); experiment: qHTS assay to identify small molecule agonists of the thyroid receptor (TR) signaling pathway (AID 743066; calls by dose curve; note: % is set by controls: 0 for no effect and ±100 for the full control effect)
[4] = qHTS assay to identify small molecule antagonists of the estrogen receptor alpha (ER-alpha) signaling pathway - cell viability counter screen (AID 743074; calls by dose curve; note: nearly all actives have a fitted effect of over 45% in size; note: potency is the fitted concentration of half-maximal effect)
Aromatase (Homo sapiens) = Aromatase (Homo sapiens) (UniProt P11511); experiment: qHTS assay to identify aromatase inhibitors (AID 743083); note: nearly all actives have a fitted effect of over 55% in size; note: potency is the fitted concentration of half-maximal effect
[5] = qHTS assay to identify aromatase inhibitors - cell viability counter screen (AID 743084);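 note: cells stimulated with testosterone during compound exposure; nearly all actives have a fitted effect of over 55% in size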; note: potency is the fitted concentration of half-maximal effect
[6] = qHTS assay to identify small molecule that activate the aryl hydrocarbon receptor (AhR) signaling pathway - cell viability counter screen (AID 743086); note: nearly all actives have a fitted effect of over 45% in size; note: potency is the fitted concentration of half-maximal effect
Method in brief: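 HepG2-AhR-luc (HG2L7.5c1) cells, 4000/well, were preincubated 5 h at 37C, exposed to compound in qHTS format for 24 hr at 37C, then given CellTiter-Fluor for 30 min; viability was read as fluorescence in the reporter wells.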

[7] = qHTS assay for small molecule agonists of the antioxidant response element (ARE) signaling pathway - cell viability counter screen (AID 743203; calls by dose curve; note: nearly all actives have a fitted effect of over 55% in size; note: potency is the fitted concentration of half-maximal effect)
Method in brief: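 Compounds in DMSO were pinned onto ARE-bla HepG2 cells plated 5 hrs earlier at 2,000 cells/well. Sixteen hours later at 37C/5% CO2, CellTiter-Glo was added and luminescence measured after 30 min at room temperature.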

[8] = target: Estrogen receptor (Homo sapiens) (UniProt P03372); experiment: qHTS assay to identify small molecule antagonists of the estrogen receptor alpha (ER-alpha) signaling pathway (AID 743069; active = well fitted curve in the direction sought with a large enough effect in the signal ratio in the repeat runs, not every such curve was filed as active; inconclusive = weak or mixed curves, or effect the other way; inactive = no such curve, though single readings can be large or run the other way; the % refers to the signal ratio; note: potency is the fitted concentration of half-maximal effect)
Method in brief: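 HEK293 cells stably carrying an ER-alpha-UAS-bla beta-lactamase reporter were pre-cultured overnight in 2% charcoal-stripped FBS medium. Test compounds in DMSO were added together with 17beta-estradiol for 18 hr at 37C. Read-out was fluorescence after 2 hr with LiveBLAzer B/G FRET substrate at room temperature.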

[9] = target: Estrogen receptor (Homo sapiens) (UniProt P03372); experiment: qHTS assay to identify small molecule agonists of the estrogen receptor alpha (ER-alpha) signaling pathway (AID 743075; calls by dose curve; note: potency is the fitted concentration of half-maximal effect; for activation: % is set by controls: 0 for no effect and ±100 for the full control effect); settings: HEK293 ER-alpha-UAS-bla, beta-lactamase FRET ratio, 18 h; activation: at 70.1 µM (top of the series)
[10] = qHTS assay to identify small molecule antagonists of the estrogen receptor alpha (ER-alpha) signaling pathway using the BG1 cell line - cell viability counter screen (AID 743081);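 note: compound given together with 17beta-estradiol as the ER stimulus; nearly all actives have a fitted effect of over 45% in size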; note: potency is the fitted concentration of half-maximal effect
[11] = target: Aryl hydrocarbon receptor (Homo sapiens) (UniProt P35869); experiment: qHTS assay to identify small molecule that activate the aryl hydrocarbon receptor (AhR) signaling pathway (AID 743085);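 note: HG2L7.5c1 human HepG2 liver cells with stably integrated DRE-driven firefly reporter; % is set by controls: 0 for no effect and ±100 for the full control effect; nearly all actives have a fitted effect of over 15% in size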
Method in brief: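 Luminescence (ONE-Glo) from a dioxin-responsive-element luciferase reporter in HG2L7.5c1 HepG2 cells after 24 hr compound exposure at 37C; viability measured by CellTiter-Fluor fluorescence beforehand.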

[12] = qHTS assay to identify small molecule antagonists of the peroxisome proliferator-activated receptor gamma (PPARg) signaling pathway - cell viability counter screen (AID 743194); note: nearly all actives have a fitted effect of over 55% in size; note: potency is the fitted concentration of half-maximal effect
Method in brief: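 PPARg-UAS-bla HEK293H cells were plated, rested 5 h at 37 C, then treated with compounds plus rosiglitazone (50 nM final) for 17 h at 37 C; viability was then read by CellTiter-Glo luminescence after 30 min at room temperature.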

[13] = qHTS assay for small molecule activators of the heat shock response signaling pathway - cell viability counter screen (AID 743209); note: nearly all actives have a fitted effect of over 50% in size; note: potency is the fitted concentration of half-maximal effect
Method in brief: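 Counter screen for cytotoxicity in HeLa HSE-bla reporter cells. Treatment was 5 h at 37 C; viability was detected by luminescent ATP assay (CellTiter-Glo) in the same wells as the beta-lactamase read.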

[14] = target: Peroxisome proliferator-activated receptor gamma (Homo sapiens) (UniProt P37231); experiment: qHTS assay to identify small molecule agonists of the peroxisome proliferator-activated receptor gamma (PPARg) signaling pathway (AID 743094; active = well fitted activation curve with a large enough effect in the signal ratio in the repeat runs, not every such curve was filed as active; inconclusive = weak or mixed curves, or effect the other way; inactive = no such curve, though single readings can be large or run the other way; the % refers to the signal ratio; note: % is set by controls: 0 for no effect and ±100 for the full control effect)
Method in brief: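 Following 5 h plating at 37C, PPARg-bla HEK293H cells receive compound or DMSO for 17 h; fluorescence intensity is recorded after LiveBLAzer B/G loading for 1 h at room temperature.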

[15] = target: Peroxisome proliferator-activated receptor gamma (Homo sapiens) (UniProt P37231); experiment: qHTS assay to identify small molecule antagonists of the peroxisome proliferator-activated receptor gamma (PPARg) signaling pathway (AID 743191; calls by dose curve; note: nearly all actives have a fitted effect of over 30% in size; note: potency is the fitted concentration of half-maximal effect)
Method in brief: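 GeneBLAzer PPARg UAS-bla HEK293H cells carrying a UAS-driven beta-lactamase reporter were plated at 3000 cells/well, preincubated 5 h at 37C, then given compound for 17 h at 37C; LiveBLAzer B/G FRET substrate was read after 1 h at room temperature.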

[16] = qHTS assay for small molecule activators of the heat shock response signaling pathway (AID 743210; active = well fitted activation curve with a large enough effect in the signal ratio in the repeat runs, with a control signal flat, not every such curve was filed as active; inconclusive = weak or mixed curves; the % refers to the signal ratio; note: % is set by controls: 0 for no effect and ±100 for the full control effect)
Method in brief: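 HSE-bla HeLa cells (beta-lactamase reporter under heat shock response elements) were exposed to compounds for 5 h at 37 C, then loaded with LiveBLAzer B/G FRET substrate for 2.5 h at room temperature before fluorescence reading.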

[17] = qHTS assay for small molecule agonists of the antioxidant response element (ARE) signaling pathway (AID 743202; active = well fitted activation curve with a large enough effect in the signal ratio in the repeat runs, not every such curve was filed as active; inconclusive = weak or mixed curves, or effect the other way; inactive = no such curve, though single readings can be large or run the other way; the % refers to the signal ratio; note: potency is the fitted concentration of half-maximal effect)
Method in brief: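 Read-out: LiveBLAzer B/G FRET substrate fluorescence after 2 h at room temperature, following 16 h compound treatment at 37 C of HepG2 cells carrying an ARE-driven beta-lactamase reporter.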

[18] = target: Estrogen receptor (Homo sapiens) (UniProt P03372); experiment: qHTS assay to identify small molecule agonists of the estrogen receptor alpha (ER-alpha) signaling pathway using the BG1 cell line (AID 743079); settings: BG1Luc4E2 cells, ERE-luciferase agonist, 22 h; at 70.3 µM (top of the series); note: % is set by controls: 0 for no effect and ±100 for the full control effect; nearly all actives have a fitted effect of over 20% in size

Sequence of Peroxisome proliferator-activated receptor gamma (Homo sapiens) (P37231 whole entry, looked up): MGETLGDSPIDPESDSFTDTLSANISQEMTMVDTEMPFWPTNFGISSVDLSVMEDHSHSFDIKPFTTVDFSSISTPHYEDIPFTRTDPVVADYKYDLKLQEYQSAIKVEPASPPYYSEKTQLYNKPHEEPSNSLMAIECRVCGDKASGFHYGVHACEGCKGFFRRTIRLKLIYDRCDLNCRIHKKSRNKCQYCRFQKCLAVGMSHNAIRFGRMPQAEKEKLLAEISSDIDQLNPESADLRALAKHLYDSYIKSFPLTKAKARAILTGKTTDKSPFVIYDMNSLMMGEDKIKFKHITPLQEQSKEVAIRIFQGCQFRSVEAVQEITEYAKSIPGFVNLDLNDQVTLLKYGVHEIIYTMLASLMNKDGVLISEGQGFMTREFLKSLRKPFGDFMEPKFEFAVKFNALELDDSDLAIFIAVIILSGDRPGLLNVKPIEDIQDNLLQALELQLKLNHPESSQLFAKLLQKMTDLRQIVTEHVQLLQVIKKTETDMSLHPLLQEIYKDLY
Sequence of Aryl hydrocarbon receptor (Homo sapiens) (P35869 whole entry, looked up): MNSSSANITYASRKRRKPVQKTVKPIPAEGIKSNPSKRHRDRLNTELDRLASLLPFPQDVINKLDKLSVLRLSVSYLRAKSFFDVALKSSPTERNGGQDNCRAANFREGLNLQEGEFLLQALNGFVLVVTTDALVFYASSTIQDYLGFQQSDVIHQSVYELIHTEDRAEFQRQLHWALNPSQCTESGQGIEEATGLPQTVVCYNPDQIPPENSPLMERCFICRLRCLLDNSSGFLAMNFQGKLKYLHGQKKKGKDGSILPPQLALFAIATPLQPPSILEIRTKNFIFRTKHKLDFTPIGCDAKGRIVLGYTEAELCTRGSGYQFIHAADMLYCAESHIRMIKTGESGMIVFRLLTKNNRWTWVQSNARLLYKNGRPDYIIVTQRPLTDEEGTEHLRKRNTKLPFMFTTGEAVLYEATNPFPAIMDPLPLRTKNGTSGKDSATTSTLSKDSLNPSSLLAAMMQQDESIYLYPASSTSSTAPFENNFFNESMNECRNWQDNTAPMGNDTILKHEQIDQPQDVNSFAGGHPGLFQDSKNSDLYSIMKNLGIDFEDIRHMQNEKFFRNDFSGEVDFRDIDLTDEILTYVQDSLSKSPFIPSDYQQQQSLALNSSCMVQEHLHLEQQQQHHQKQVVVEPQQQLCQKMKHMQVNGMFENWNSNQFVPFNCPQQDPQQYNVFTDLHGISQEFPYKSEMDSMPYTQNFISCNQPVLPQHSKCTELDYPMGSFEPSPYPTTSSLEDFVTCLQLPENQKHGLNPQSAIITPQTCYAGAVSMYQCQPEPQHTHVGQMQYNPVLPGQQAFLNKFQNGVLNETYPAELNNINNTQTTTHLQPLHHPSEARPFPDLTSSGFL
Sequence of Estrogen receptor (Homo sapiens) (P03372 whole entry, looked up): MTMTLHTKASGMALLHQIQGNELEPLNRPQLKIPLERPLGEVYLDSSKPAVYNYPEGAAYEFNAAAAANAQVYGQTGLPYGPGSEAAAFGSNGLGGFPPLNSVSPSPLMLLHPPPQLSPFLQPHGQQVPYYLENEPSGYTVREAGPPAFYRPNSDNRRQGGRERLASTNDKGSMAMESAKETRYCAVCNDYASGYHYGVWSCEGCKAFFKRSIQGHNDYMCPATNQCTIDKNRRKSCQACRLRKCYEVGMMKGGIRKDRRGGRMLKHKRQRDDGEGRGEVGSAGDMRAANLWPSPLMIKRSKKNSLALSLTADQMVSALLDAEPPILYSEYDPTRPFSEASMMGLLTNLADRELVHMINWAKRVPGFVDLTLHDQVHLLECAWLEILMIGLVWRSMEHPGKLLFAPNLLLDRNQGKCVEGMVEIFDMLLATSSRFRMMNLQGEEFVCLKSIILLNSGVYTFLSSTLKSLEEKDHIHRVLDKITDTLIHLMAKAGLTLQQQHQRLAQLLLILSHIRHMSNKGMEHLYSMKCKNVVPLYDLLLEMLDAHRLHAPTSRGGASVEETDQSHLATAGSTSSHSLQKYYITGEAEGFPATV
Sequence of Aromatase (Homo sapiens) (P11511 whole entry, looked up): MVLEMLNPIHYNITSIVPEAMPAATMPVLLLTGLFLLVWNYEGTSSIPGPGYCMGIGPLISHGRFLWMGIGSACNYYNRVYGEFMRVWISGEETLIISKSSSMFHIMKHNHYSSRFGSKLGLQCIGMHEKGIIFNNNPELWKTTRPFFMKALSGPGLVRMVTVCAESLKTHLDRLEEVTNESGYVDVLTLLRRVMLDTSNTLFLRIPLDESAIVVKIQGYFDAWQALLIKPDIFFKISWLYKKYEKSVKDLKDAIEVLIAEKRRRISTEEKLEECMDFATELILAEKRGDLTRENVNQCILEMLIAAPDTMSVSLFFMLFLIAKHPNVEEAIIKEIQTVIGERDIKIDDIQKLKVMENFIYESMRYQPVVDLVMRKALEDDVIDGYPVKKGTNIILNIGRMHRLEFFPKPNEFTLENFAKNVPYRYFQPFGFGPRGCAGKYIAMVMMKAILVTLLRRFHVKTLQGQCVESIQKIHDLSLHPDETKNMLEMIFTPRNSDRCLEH

S=c1[nH]c2ccccc2s1
inactive and 6.16 µM (active): Potency [4]
inactive: Potency [1] | Potency [2] | Potency [3] | Potency (Aromatase (Homo sapiens)) | Potency [5] | Potency [6] | Potency [7]

O=S1(=O)CC(Cl)(Cl)C(Cl)(Cl)C1
inactive: Potency [11]
active: Potency [1] 1.93 µM | Potency [2] 1.37 µM | Potency [8] 21.9 µM [inconclusive] | Potency [4] 49 µM | Potency [9] 12.3 µM [inconclusive] | Potency [10] 30.6 µM | Potency (Aromatase (Homo sapiens)) 1.93 µM | Potency [5] 2.17 µM | Potency [6] 13.7 µM | Potency [12] 5.49 µM | Potency [7] 4.33 µM | Potency [13] 1.95 µM

COc1cc(/C=C/C(=O)O[C@H]2CC[C@]34C[C@]35CC[C@]3(C)[C@@H]([C@H](C)CCC=C(C)C)CC[C@@]3(C)[C@@H]5CC[C@H]4C2(C)C)ccc1O
inactive: Potency [1] | Potency [2] | Potency [3] | Potency [10] | Potency (Aromatase (Homo sapiens)) | Potency [5] | Potency [11] | Potency [6] | Potency [14] | Potency [15] | Potency [12] | Potency [7] | Potency [13]

C[C@H]1[C@H]2CC[C@H]3[C@@H]4CC=C5C[C@@H](N(C)C)CC[C@]5(C)[C@H]4CC[C@]23CN1C
inactive: Potency [1] | Potency [2] | Potency [3] | Potency [4] | Potency (Aromatase (Homo sapiens)) | Potency [5] | Potency [11] | Potency [6] | Potency [14] | Potency [15] | Potency [13] | Potency [16]

CC(C)OC(=O)c1cc2c(OCC(O)CNC(C)(C)C)cccc2[nH]1 (centres undefined)
active: Potency [1] 13.3 µM | Potency [2] 21.1 µM
inactive: Potency [3] | Potency [4] | Potency [10] | Potency (Aromatase (Homo sapiens)) | Potency [5] | Potency [6] | Potency [7] | Potency [13] | Potency [16]

O=C(OCC1CO1)C1CCCCC1C(=O)OCC1CO1 (centres undefined)
active: Potency [1] 54.5 µM | Potency [2] 27.3 µM | Potency [5] 48.6 µM | Potency [17] 48.6 µM
inactive: Potency [3] | Potency [4] | Potency [11] | Potency [6] | Potency [14] | Potency [12] | Potency [7] | Potency [13] | Potency [16]

Clc1ccc2n[nH]nc2c1
inactive: Potency [1] | Potency [2] | Potency [3] | Potency [4] | Potency [10] | Potency (Aromatase (Homo sapiens)) | Potency [5] | Potency [6] | Potency [12] | Potency [13]

CCCCCCCCCCCCCCCCCC[N+](C)(C)Cc1ccccc1
active: Potency [1] 11 µM | Potency [2] 7.77 µM | Potency [4] 22.1 µM | Potency (Aromatase (Homo sapiens)) 21.9 µM | Potency [5] 49 µM | Potency [12] 44.1 µM | Potency [7] 19.5 µM | Potency [13] 27.8 µM
inactive: Potency [3] | Potency [11]

Cc1[nH]nc2c1N=C(c1ccccc1Cl)c1cc([N+](=O)[O-])ccc1N2
inactive: Potency [3]
active: Potency [1] 27.3 µM | Potency [2] 19.3 µM | Potency [4] 6.92 µM | Potency [10] 54.5 µM | Potency [6] 48.6 µM | Potency [12] 38.9 µM | Potency [7] 15.4 µM | Potency [13] 15.5 µM

O=C1C=CC(=O)N1c1ccc(Cc2ccc(N3C(=O)C=CC3=O)cc2)cc1
inactive: Potency [3] | Potency [10] | Potency [11]
active: Potency [1] 10.9 µM | Potency [2] 8.63 µM | Potency [4] 21.9 µM | Potency (Aromatase (Homo sapiens)) 9.69 µM | Potency [5] 9.69 µM | Potency [12] 13.8 µM | Potency [7] 17.2 µM | Potency [13] 17.4 µM

CCCCN(CCCC)c1ccc(C(=O)c2ccccc2C(=O)O)c(O)c1
inactive: Potency [3] | Potency [10] | Potency (Aromatase (Homo sapiens)) | Potency [5] | Potency [11] | Potency [6]
active: Potency [1] 55 µM | Potency [2] 55 µM | Potency [4] 49.4 µM | Potency [12] 44.1 µM | Potency [13] 62.2 µM

CCN(Cc1cccnc1)C(=O)c1cccc(Cl)c1[C@]1(C)C(=O)N(Cc2ccc(OC)cc2OC)c2ccc(Cl)cc21
inactive: Potency [3] | Potency [4] | Potency [11] | Potency [13]
active: Potency [1] 4.54 µM | Potency [2] 2.55 µM | Potency (Aromatase (Homo sapiens)) 16.1 µM | Potency [5] 16.1 µM | Potency [6] 11.4 µM | Potency [7] 5.09 µM

CCCCCCCCn1sc(Cl)c(Cl)c1=O
inactive: Potency [3] | Potency [9] | Potency [11] | Potency [14]
active: Potency [1] 27.3 µM | Potency [2] 27.3 µM | Potency (Aromatase (Homo sapiens)) 4.86 µM | Potency [5] 5.45 µM | Potency [15] 49 µM | Potency [12] 21.9 µM | Potency [7] 4.33 µM

O=c1c(-c2ccccc2)c1-c1ccccc1
inactive: Potency [4] | Potency [9] | activation [18] -33.7% | Potency [10] | Potency [11] | Potency [6] | Potency [7] | Potency [13]
active: Potency [1] 5.96 µM | Potency [2] 5.31 µM | Potency [8] 26.8 µM [inconclusive] | Potency (Aromatase (Homo sapiens)) 29.8 µM

NC(=NCCCCCCN=C(N)/N=C(\N)Nc1ccc(Cl)cc1)/N=C(\N)Nc1ccc(Cl)cc1
inactive: Potency [3] | Potency [11] | Potency [6] | Potency [14]
active: Potency [1] 8.56 µM [middle of 5 runs] | Potency [2] 6.06 µM [middle of 5 runs] | Potency [4] 25 µM [middle of 4 runs] | Potency (Aromatase (Homo sapiens)) 24.1 µM [middle of 4 runs]
inactive and 68.2 µM (active): Potency [10]

Cc1cc(O)c(C(C)(C)C)cc1Sc1cc(C(C)(C)C)c(O)cc1C
active: Potency [1] 3.43 µM | Potency [2] 2.43 µM | Potency [4] 17.3 µM | Potency [10] 54.4 µM | Potency (Aromatase (Homo sapiens)) 13.7 µM | Potency [5] 30.6 µM | Potency [12] 10.9 µM | Potency [7] 7.68 µM | Potency [13] 10.9 µM
inactive: Potency [3] | Potency [11]
